Test systems include FLT3(K663Q); FLT3(N841I); FLT3(R834Q); FLT3-autoinhibited; FLT3; FLT4; FRK; FYN; GAK.
What all share (conditions): Compound Concentration (nM):1000
A further assay relates to T1, GCN2(Kin.Dom.2,S808G).
T1 construct: gene EIF2AK4

The source of these data is publication PMC7826789 (International Journal of Molecular Sciences, 2021).
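Also: KINOMEscan scanMAX binding as percent activity remaining versus control; lower means stronger binding.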

`COc1ccc(COc2ccc(Cc3cnc(N)nc3N)cc2OC)cc1` [GW632580X]: the “Percent Control” value in the assay on FLT3(K663Q) worked out at 79%; with FLT3(N841I) it was 75%; in the assay on FLT3(R834Q) it was 97%; in the assay on FLT3-autoinhibited, 99%; in the assay with FLT3 it was 100%; with FLT4, 90%. The “Percent Control” value was found to be 100% in the assay with FRK, 100% in the assay with FYN, 95% in the assay on GAK and 100% in the assay on GCN2(Kin.Dom.2,S808G).

Regarding `CC1=C(C(=O)Nc2ccc3[nH]ncc3c2)C(c2ccc3ccccc3c2)CC(=O)N1` (stereo not drawn) [GSK270822A], the “Percent Control” value in the assay on FLT3(K663Q) is recorded as 100%; in the assay with FLT3(N841I) it was 80%; in the assay with FLT3(R834Q), 98%; with FLT3-autoinhibited, 100%; in the assay on FLT3, 89%; in the assay with FLT4 it was 100%. Moreover, the “Percent Control” value in the assay on FRK turned out to be 61%; in the assay with FYN, 83%; with GAK it was 90%; in the assay on GCN2(Kin.Dom.2,S808G), 100%.

For `O=C(Nc1n[nH]c2nc(-c3ccc(O)cc3)c(Br)cc12)C1CC1` [SB-725317], the “Percent Control” value in the assay on FLT3(K663Q) is on record as 66%; with FLT3(N841I) it was 100%; in the assay on FLT3(R834Q) it was 72%; with FLT3-autoinhibited, 96%; in the assay on FLT3 it was 64%; with FLT4 it was 84%. For the same compound, the “Percent Control” value is reported as 100% with FRK, 100% with FYN, 81% in the assay on GAK and 96% in the assay on GCN2(Kin.Dom.2,S808G).

In the case of `NS(=O)(=O)c1ccc(Nc2ncc(-c3ccccc3)o2)cc1` [GW572399X], the “Percent Control” value is 9.2% in the assay with FLT3(K663Q); 21% in the assay with FLT3(N841I); 14% in the assay with FLT3(R834Q); 2% in the assay on FLT3-autoinhibited; 11% with FLT3; 100% with FLT4. For the same compound, the “Percent Control” value is listed as 100% in the assay with FRK, 100% in the assay on FYN, 99% with GAK and 80% in the assay with GCN2(Kin.Dom.2,S808G).

Turning to `Cl.O=S1CCN(Cc2ccc(-c3ccc4ncnc(Nc5ccc(OCc6ccccc6)c(F)c5)c4c3)o2)CC1` [GW576924A], the “Percent Control” value came to 93% in the assay with FLT3(K663Q); 100% in the assay with FLT3(N841I); 100% with FLT3(R834Q); 87% with FLT3-autoinhibited; 90% with FLT3; 100% in the assay with FLT4. In addition, the “Percent Control” value in the assay with FRK, in the assay with FYN, in the assay with GAK and in the assay on GCN2(Kin.Dom.2,S808G) was 100% each time.

`COc1cc(/C=N/Nc2ncnc3[nH]ncc23)ccc1O` [GW578748X]: the “Percent Control” value was 75% with FLT3(K663Q); 100% in the assay with FLT3(N841I); 56% with FLT3(R834Q); 84% with FLT3-autoinhibited; 71% with FLT3; 100% in the assay with FLT4. Moreover, the “Percent Control” value is 100% with FRK, 92% in the assay with FYN, 13% in the assay with GAK and 18% in the assay with GCN2(Kin.Dom.2,S808G).

Take `COc1cc2ncnc(Nc3ccc4c(cnn4Cc4ccccc4)c3)c2cc1OC.Cl` [GW282449A]: the “Percent Control” value came to 49% with FLT3(K663Q); 47% in the assay with FLT3(N841I); 83% with FLT3(R834Q); 100% in the assay with FLT3-autoinhibited; 45% in the assay on FLT3; 95% in the assay with FLT4. In addition, the “Percent Control” value came to 100% with FRK, 100% with FYN, 90% in the assay on GAK and 100% in the assay with GCN2(Kin.Dom.2,S808G).

Regarding `Cl.O=C(Nc1ccc(Oc2ccc3[nH]c(NC(=O)c4ccco4)nc3c2)cc1)Nc1cc(C(F)(F)F)ccc1F` [GW683134A], the “Percent Control” value in the assay with FLT3(K663Q) was 0.6%; in the assay with FLT3(N841I), 8.4%; in the assay on FLT3(R834Q), 5.6%; with FLT3-autoinhibited, 92%; in the assay with FLT3 it was 1.3%; with FLT4, 1.5%. The “Percent Control” value in the assay with FRK was 40%; in the assay with FYN it was 71%; in the assay on GAK, 100%; in the assay on GCN2(Kin.Dom.2,S808G), 90%.

In the case of `CC1=C(C(=O)Nc2ccc3[nH]ncc3c2)C(c2ccc(Cl)c(Cl)c2)CC(=O)N1` (stereo not drawn) [GSK299115A], the “Percent Control” value in the assay with FLT3(K663Q) is recorded as 78%; in the assay on FLT3(N841I), 100%; in the assay with FLT3(R834Q), 93%; in the assay with FLT3-autoinhibited, 100%; in the assay on FLT3, 100%; in the assay with FLT4, 100%. In addition, the “Percent Control” value in the assay with FRK was determined as 63%; with FYN, 70%; in the assay with GAK, 95%; in the assay on GCN2(Kin.Dom.2,S808G) it was 100%.

`Cl.c1ccc(Cc2nc3ccc(Nc4ncnc5ccccc45)cc3[nH]2)cc1` [GR269666A]: the “Percent Control” value in the assay with FLT3(K663Q) came to 90%; in the assay with FLT3(N841I), 100%; in the assay on FLT3(R834Q), 100%; in the assay with FLT3-autoinhibited, 86%; with FLT3, 72%; with FLT4 it was 100%. Further, the “Percent Control” value in the assay on FRK, in the assay with FYN, with GAK and in the assay on GCN2(Kin.Dom.2,S808G) was 100% throughout.

On to `Cc1cc(O)cc(C)c1/C=C/c1cncc(C(N)=O)c1` [GW435821X], for which the “Percent Control” value was 99% with FLT3(K663Q); 100% in the assay with FLT3(N841I); 81% in the assay with FLT3(R834Q); 100% in the assay on FLT3-autoinhibited; 95% with FLT3; 100% in the assay with FLT4. Further, the “Percent Control” value was 45% with FRK, 70% with FYN, 75% in the assay on GAK and 100% with GCN2(Kin.Dom.2,S808G).

With `COc1cccc(-n2ncc3c(N/N=C/c4ccncc4)ncnc32)c1` [GW784752X], the “Percent Control” value in the assay with FLT3(K663Q) was found to be 75%; in the assay on FLT3(N841I) it was 36%; in the assay with FLT3(R834Q) it was 77%; in the assay with FLT3-autoinhibited, 85%; in the assay on FLT3 it was 76%; in the assay with FLT4, 100%. In addition, the “Percent Control” value in the assay with FRK worked out at 100%; in the assay on FYN it was 75%; with GAK it was 48%; in the assay on GCN2(Kin.Dom.2,S808G), 65%.
